Values without a mark were called inactive. Records with an inconclusive call do not appear. Active and inactive are the calls of the source. Calls follow the shape of the full dose curve.
These compounds were tested against Acetylcholinesterase (Homo sapiens) (UniProt P22303) (assay: Acetylcholinesterase (AChE) small molecule antagonists: colormetric cell-based qHTS assay (AID 1347395; also: nearly all actives have a fitted effect of over 30% in size; also: potency is read from the fitted curve at half-maximal effect)). Conditions: SH-SY5Y cells AChE activity, colorimetric (Ellman); series mostly up to 115 µM; activity, negative = inhibition: at the top concentration.
Method in brief: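 Endogenous AChE of human neuroblastoma SH-SY5Y cells was measured with an Ellman-type DTNB/acetylthiocholine mix. Compound pretreatment lasted 30 min at 37 C; substrate reaction ran 90 min at 37 C.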
% is scaled to controls: 0 for no effect and ±100 for the full control effect.

Acetylcholinesterase (Homo sapiens), sequence (P22303 whole entry, looked up): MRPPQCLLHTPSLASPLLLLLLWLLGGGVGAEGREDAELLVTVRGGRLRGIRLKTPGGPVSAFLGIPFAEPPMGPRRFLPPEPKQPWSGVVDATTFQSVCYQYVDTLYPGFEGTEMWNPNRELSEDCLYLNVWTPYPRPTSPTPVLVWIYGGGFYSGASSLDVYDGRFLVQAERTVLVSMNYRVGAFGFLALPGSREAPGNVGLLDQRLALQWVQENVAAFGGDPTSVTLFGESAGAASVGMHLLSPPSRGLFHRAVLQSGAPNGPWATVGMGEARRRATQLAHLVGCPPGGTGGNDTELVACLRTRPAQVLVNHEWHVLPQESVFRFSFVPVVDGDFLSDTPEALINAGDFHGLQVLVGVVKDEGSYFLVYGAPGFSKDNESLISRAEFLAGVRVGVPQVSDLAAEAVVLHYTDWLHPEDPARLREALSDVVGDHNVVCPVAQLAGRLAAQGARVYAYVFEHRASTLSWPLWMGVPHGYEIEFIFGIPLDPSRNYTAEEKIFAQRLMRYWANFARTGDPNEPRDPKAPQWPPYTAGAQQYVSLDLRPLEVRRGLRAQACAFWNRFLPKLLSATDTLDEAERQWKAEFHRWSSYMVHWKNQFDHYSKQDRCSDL

Compound | activity, negative = inhibition | Potency
Clc1ccc(C(Cn2ccnc2)OCc2c(Cl)cccc2Cl)c(Cl)c1 (centres undefined) | -2.68% [at 52.9 µM] | –
CCC(C)(Oc1ccc(C2(c3ccc(OC(C)(CC)C(=O)O)cc3)CCCCC2)cc1)C(=O)O (centres undefined) | -0.671% [at 52.9 µM] | –
CCCCCC/C=C\CCCCCCCC(=O)O | -0.465% | –
CSC(=O)c1cccc2nnsc12 | – | 35.6 µM (active)
Clc1ccc(C(Cn2ccnc2)OCc2ccsc2Cl)c(Cl)c1 (centres undefined) | 4.38% [at 52.9 µM] | –
CCCCCCCCCC[N+](C)(CCCCCCCCCC)CCC[Si](OC)(OC)OC | -4.67% | –
O=C(OC[C@H]1O[C@@H](OC(=O)c2cc(O)c(O)c(OC(=O)c3cc(O)c(O)c(O)c3)c2)[C@H](OC(=O)c2cc(O)c(O)c(OC(=O)c3cc(O)c(O)c(O)c3)c2)[C@@H](OC(=O)c2cc(O)c(O)c(OC(=O)c3cc(O)c(O)c(O)c3)c2)[C@@H]1OC(=O)c1cc(O)c(O)c(OC(=O)c2cc(O)c(O)c(O)c2)c1)c1cc(O)c(O)c(OC(=O)c2cc(O)c(O)c(O)c2)c1 | 1.72% [at 23.6 µM] | –
CN1CCCN=C1/C=C/c1cccs1 | – | 15.5 µM (active)
CC(=O)/C=C/C=C1/C2CCC(C2)C1(C)C (centres undefined) | – | 27.5 µM (active)
CN1CC(=O)N2[C@H](c3ccc4c(c3)OCO4)c3[nH]c4ccccc4c3C[C@@H]2C1=O | – | 27.5 µM (active)
COc1cc(N)c(Cl)cc1C(=O)NC1CCN(Cc2ccccc2)CC1 | – | 17.4 µM (active)
CCCCCCCCCCCCOC(=O)c1ccc(O)cc1 | 2.75% | –
Cc1ccc2c(c1)OCC(=O)CO2 | – | 35.6 µM (active)
Cc1ccc([N+](=O)[O-])cc1Cl | -0.511% | –
CNc1ccc(O)cc1 | – | 22.4 µM (active)
Nc1c(NC/C=C\COc2cc(CN3CCCCC3)ccn2)c(=O)c1=O | – | 13.5 µM (active)
COc1ccc(N=Nc2cc(C)c(N=Nc3ccc(S(=O)(=O)O)cc3)cc2OC)cc1 | 17% | –
CCN1CCC[C@H]1CNC(=O)c1c(OC)ccc(Br)c1OC | -3.49% [at 52.9 µM] | –
Cc1cc(O)c2ccccc2c1O | -0.946% [at 52.9 µM] | –
CCN(Cc1cccc(S(=O)(=O)O)c1)c1ccc(C(=C2C=CC(=[N+](CC)Cc3cccc(S(=O)(=O)[O-])c3)C=C2)c2ccccc2)cc1 | -3.74% [at 52.9 µM] | –

What follows are compounds tested against Acetylcholinesterase (Homo sapiens) (UniProt P22303) (assay: Acetylcholinesterase (AChE) small molecule antagonists: fluorescence cell-based qHTS assay (AID 1347398; also: nearly all actives have a fitted effect of over 50% in size; also: potency is read from the fitted curve at half-maximal effect)). Conditions: SH-SY5Y cells; Potency: AChE activity; outcome: AChE activity; series mostly up to 115 µM; activity change, negative = inhibition: at the top concentration.
Method in brief: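 Human SH-SY5Y cells were plated overnight at 37 C, exposed to compound for 30 min at 37 C, 5% CO2, then given acetylthiocholine plus Thiolite Green for 40 min at room temperature; thiocholine fluorescence (Ex/Em 490/520 nm) reports endogenous AChE activity.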

Compound | activity change, negative = inhibition | Potency
COc1cc(Cl)ccc1Oc1ccc(Cl)cc1Cl | -14.9% | –
CCOC(=N)CC(=O)OCC | 2.22% | –
O=C(O)c1c2ccccc2cc2ccccc12 | 3.97% | –
COc1cc(C(=O)NC2CCN(C)CC2)ccc1Nc1ncc2c(n1)N(C1CCCC1)CC(F)(F)C(=O)N2C | – | 11.6 µM (active)
CCCCC/C=C\C/C=C\CCCCCCCC(=O)NC(C)c1ccccc1 (centres undefined) | -21.1% [at 53.7 µM] | –
CCCCCCCCCCCCOCCOS(=O)(=O)O | 2.5% | –
CC(C)(C)c1ccccc1 | 4.6% | –
Cc1nc2ccccn2c(=O)c1CCN1CCC(C(=O)c2ccc(F)cc2)CC1 | – | 7.76 µM (active)
CCC(C)(Oc1ccc(C2(c3ccc(OC(C)(CC)C(=O)O)cc3)CCCCC2)cc1)C(=O)O (centres undefined) | -1.32% [at 53.7 µM] | –
CCCCCC/C=C\CCCCCCCC(=O)O | -8.76% | –
CSC(=O)c1cccc2nnsc12 | – | 39.9 µM (active)
O=C(OC[C@H]1O[C@@H](OC(=O)c2cc(O)c(O)c(OC(=O)c3cc(O)c(O)c(O)c3)c2)[C@H](OC(=O)c2cc(O)c(O)c(OC(=O)c3cc(O)c(O)c(O)c3)c2)[C@@H](OC(=O)c2cc(O)c(O)c(OC(=O)c3cc(O)c(O)c(O)c3)c2)[C@@H]1OC(=O)c1cc(O)c(O)c(OC(=O)c2cc(O)c(O)c(O)c2)c1)c1cc(O)c(O)c(OC(=O)c2cc(O)c(O)c(O)c2)c1 | -11.1% [at 23.8 µM] | –
CCCCCCCCCCCCOC(=O)c1ccc(O)cc1 | -4.63% | –
Nc1c(NC/C=C\COc2cc(CN3CCCCC3)ccn2)c(=O)c1=O | -23% [at 23.8 µM] | –
COc1ccc(N=Nc2cc(C)c(N=Nc3ccc(S(=O)(=O)O)cc3)cc2OC)cc1 | 1.33% | –
CCN1CCC[C@H]1CNC(=O)c1c(OC)ccc(Br)c1OC | -23.9% [at 53.7 µM] | –

What follows are compounds tested against Acetylcholinesterase (Homo sapiens) (UniProt P22303) (assay: Acetylcholinesterase (AChE) small molecule antagonists: enzyme-based qHTS assay with human liver microsomes (AID 1347399; also: nearly all actives have a fitted effect of over 60% in size)). Conditions: Potency: qHTS inhibition; outcome: qHTS inhibition; series mostly up to 115 µM; activity change, negative = inhibition: at the top concentration.
Method in brief: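 Recombinant human AChE (50 mU/mL in the enzyme mix) and human liver microsomes (0.25 mg/mL final) were preincubated with compound and NADPH (0.25 mg/mL final) for 30 min at 37 C. Acetylthiocholine/DTNB was then added; thiocholine was read colorimetrically after 10 min at room temperature.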

Compound | activity change, negative = inhibition | outcome
C=CCc1cc(S(=O)(=O)c2ccc(O)c(CC=C)c2)ccc1O | 1.11% | –
CCOC(=O)c1ccc(NC(=O)CN2CCCCC2)cc1 | -1.01% [at 53 µM] | –
CN(C[C@@H](CC[N+]12CCC(C3CCCCC3)(CC1)CC2)c1ccc(Cl)c(Cl)c1)C(=O)c1cc(C(F)(F)F)cc(C(F)(F)F)c1 | – | inactive
CCO[Si](C)(OCC)OCC | 0.0702% | –
COc1cc(Cl)ccc1Oc1ccc(Cl)cc1Cl | 2.69% | –
CCOC(=N)CC(=O)OCC | -3.67% | –
CCc1c(Br)c(Br)c(Br)c(Br)c1Br | 0.891% | –
CC/C(=C(/c1ccc(O)cc1)c1ccc(OCCN(C)C)cc1)c1ccccc1 | 3.51% [at 53 µM] | –
CCCC(=O)OC[C@@H](OC(=O)CCC)[C@@H](OC(=O)CCC)[C@H](Cn1c2nc(=O)[nH]c(=O)c-2nc2cc(C)c(C)cc21)OC(=O)CCC | 1.41% [at 53 µM] | –
NC(=O)C1(N2CCCCC2)CCN(CCCN2c3ccccc3CCc3ccc(Cl)cc32)CC1 | -0.31% [at 53 µM] | –
O=C(CS(=O)Cc1ccco1)NC/C=C\COc1cc(CN2CCCCC2)ccn1 (centres undefined) | -1.62% [at 53 µM] | –
O=C(O)c1c2ccccc2cc2ccccc12 | -0.307% | –
COc1cc(C(=O)NC2CCN(C)CC2)ccc1Nc1ncc2c(n1)N(C1CCCC1)CC(F)(F)C(=O)N2C | 1.27% | –
CCCCC/C=C\C/C=C\CCCCCCCC(=O)NC(C)c1ccccc1 (centres undefined) | -0.588% [at 53 µM] | –
CCCCCCCCCCCCOCCOS(=O)(=O)O | 0.306% | –
CC(C)(C)c1ccccc1 | -0.312% | –
CC[N+](CC)(CC)Cc1ccccc1 | -1.3% | –
Cc1nc2ccccn2c(=O)c1CCN1CCC(C(=O)c2ccc(F)cc2)CC1 | 0.738% [at 53 µM] | –
Clc1ccc(C(Cn2ccnc2)OCc2c(Cl)cccc2Cl)c(Cl)c1 (centres undefined) | 1.2% [at 53 µM] | –

Compound | activity change, negative = inhibition | outcome
CCC(C)(Oc1ccc(C2(c3ccc(OC(C)(CC)C(=O)O)cc3)CCCCC2)cc1)C(=O)O (centres undefined) | 0.168% [at 53 µM] | –
CCCCCC/C=C\CCCCCCCC(=O)O | -0.267% | –
CSC(=O)c1cccc2nnsc12 | -0.0323% | –
Clc1ccc(C(Cn2ccnc2)OCc2ccsc2Cl)c(Cl)c1 (centres undefined) | 1.35% [at 53 µM] | –
CCCCCCCCCC[N+](C)(CCCCCCCCCC)CCC[Si](OC)(OC)OC | 5.58% | –
O=C(OC[C@H]1O[C@@H](OC(=O)c2cc(O)c(O)c(OC(=O)c3cc(O)c(O)c(O)c3)c2)[C@H](OC(=O)c2cc(O)c(O)c(OC(=O)c3cc(O)c(O)c(O)c3)c2)[C@@H](OC(=O)c2cc(O)c(O)c(OC(=O)c3cc(O)c(O)c(O)c3)c2)[C@@H]1OC(=O)c1cc(O)c(O)c(OC(=O)c2cc(O)c(O)c(O)c2)c1)c1cc(O)c(O)c(OC(=O)c2cc(O)c(O)c(O)c2)c1 | -0.451% [at 23.6 µM] | –
CN1CCCN=C1/C=C/c1cccs1 | -1.63% [at 53 µM] | –
CC(=O)/C=C/C=C1/C2CCC(C2)C1(C)C (centres undefined) | -1.87% [at 53 µM] | –
CN1CC(=O)N2[C@H](c3ccc4c(c3)OCO4)c3[nH]c4ccccc4c3C[C@@H]2C1=O | 0.885% [at 53 µM] | –
COc1cc(N)c(Cl)cc1C(=O)NC1CCN(Cc2ccccc2)CC1 | 6.22% [at 53 µM] | –
CCCCCCCCCCCCOC(=O)c1ccc(O)cc1 | 1.81% | –
Cc1ccc2c(c1)OCC(=O)CO2 | 0% | –
Cc1ccc([N+](=O)[O-])cc1Cl | -0.374% | –
CNc1ccc(O)cc1 | -19% | –
Nc1c(NC/C=C\COc2cc(CN3CCCCC3)ccn2)c(=O)c1=O | 0.669% [at 23.6 µM] | –
COc1ccc(N=Nc2cc(C)c(N=Nc3ccc(S(=O)(=O)O)cc3)cc2OC)cc1 | 28.1% | –
CCN1CCC[C@H]1CNC(=O)c1c(OC)ccc(Br)c1OC | -0.93% [at 53 µM] | –
Cc1cc(O)c2ccccc2c1O | -0.192% [at 53 µM] | –
CCN(Cc1cccc(S(=O)(=O)O)c1)c1ccc(C(=C2C=CC(=[N+](CC)Cc3cccc(S(=O)(=O)[O-])c3)C=C2)c2ccccc2)cc1 | 2.59% [at 53 µM] | –
